Measured values reported in PubChem BioAssay (NCI).
About 83,000 compounds went through this panel and 20% of them were active in at least one assay; those are over-represented in the sample as a whole.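 For each line, cells grew in 96-well plates with the test compound present at a single concentration for 48 hours.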 Activity calls are given as the source filed them. Rule for the calls: active = growth percent below 10; inactive = the rest.

How the values were obtained:
Assay in all cases: NCI-60 one-dose screen, 48 h (100 = growth as untreated, 0 = no growth, -100 = all killed)
Details in all cases: 10 µM unless noted
DU-145 prostate = test system: DU-145 prostate
K-562 leukemia = test system: K-562 leukemia
MALME-3M melanoma = test system: MALME-3M melanoma
MDA-MB-231 breast = test system: MDA-MB-231 breast
RXF 393 renal = test system: RXF 393 renal
SF-268 CNS = test system: SF-268 CNS
SF-295 CNS = test system: SF-295 CNS
SF-539 CNS = test system: SF-539 CNS
UACC-257 melanoma = test system: UACC-257 melanoma
M14 melanoma = test system: M14 melanoma
HCT-15 colon = test system: HCT-15 colon
HT29 colon = test system: HT29 colon
SNB-75 CNS = test system: SNB-75 CNS
SNB-19 CNS = test system: SNB-19 CNS
U251 CNS = test system: U251 CNS
PC-3 prostate = test system: PC-3 prostate
SK-MEL-5 melanoma = test system: SK-MEL-5 melanoma
UACC-62 melanoma = test system: UACC-62 melanoma
LOX IMVI melanoma = test system: LOX IMVI melanoma
SK-MEL-28 melanoma = test system: SK-MEL-28 melanoma

Measured: growth

O=C(Cn1cc(CN2C(=O)c3ccccc3S2(=O)=O)nn1)Nc1cccc(Cl)c1
inactive: DU-145 prostate 109% | K-562 leukemia 103% | MALME-3M melanoma 99.6% | MDA-MB-231 breast 115% | RXF 393 renal 106% | SF-268 CNS 99.4% | SF-295 CNS 115% | SF-539 CNS 110% | UACC-257 melanoma 113% | M14 melanoma 100% | HCT-15 colon 98.2% | HT29 colon 109% | SNB-75 CNS 87.8% | SNB-19 CNS 115% | U251 CNS 112% | PC-3 prostate 104% | SK-MEL-5 melanoma 106% | UACC-62 melanoma 97.4% | LOX IMVI melanoma 89.5% | SK-MEL-28 melanoma 105%

COc1ccc(C2=Nc3c(N)ncnc3NC(c3cccc(Nc4ccnc5cc(C(F)(F)F)ccc45)c3)C2)cc1 (stereo not given)
inactive: DU-145 prostate 80.2% | K-562 leukemia 15.5% | MALME-3M melanoma 72.3% | MDA-MB-231 breast 46.3% | RXF 393 renal 41% | SF-268 CNS 56.9% | SF-295 CNS 61.9% | SF-539 CNS 70% | UACC-257 melanoma 74.9% | M14 melanoma 66% | HCT-15 colon 32.4% | HT29 colon 42.6% | SNB-75 CNS 56.7% | SNB-19 CNS 68.2% | U251 CNS 54.5% | PC-3 prostate 42.2% | SK-MEL-5 melanoma 51.8% | UACC-62 melanoma 76.1% | LOX IMVI melanoma 61.8% | SK-MEL-28 melanoma 84%

CN1CCN(CCCOC(=O)c2c3c(n4ccccc24)C(=O)c2ncccc2C3=O)CC1
active: DU-145 prostate -66.5% | K-562 leukemia -30.4% | MALME-3M melanoma -59.7% | RXF 393 renal -2.1% | SF-268 CNS 5.69% | SF-295 CNS -5.73% | SF-539 CNS -13.1% | UACC-257 melanoma -34.2% | M14 melanoma -86.1% | HCT-15 colon -39.1% | HT29 colon -32.3% | SNB-75 CNS -88.7% | SNB-19 CNS 1.8% | U251 CNS -31.7% | SK-MEL-5 melanoma -98% | UACC-62 melanoma -48.8% | LOX IMVI melanoma -60.9%
inactive: MDA-MB-231 breast 20% | PC-3 prostate 17.6% | SK-MEL-28 melanoma 12.5%

O=[N+]([O-])/C(=C\c1ccco1)c1ccccc1Cl
inactive: DU-145 prostate 86.1% | K-562 leukemia 67.9% | MALME-3M melanoma 80.6% | MDA-MB-231 breast 87.9% | RXF 393 renal 67.1% | SF-268 CNS 87% | SF-295 CNS 102% | SF-539 CNS 91.7% | UACC-257 melanoma 66.7% | M14 melanoma 66.2% | HCT-15 colon 67.7% | HT29 colon 69.7% | SNB-75 CNS 64.8% | SNB-19 CNS 79.7% | U251 CNS 72.6% | PC-3 prostate 45.8% | SK-MEL-5 melanoma 76.7% | UACC-62 melanoma 33.8% | LOX IMVI melanoma 64.2% | SK-MEL-28 melanoma 60.3%

CCOC(=O)CSc1nc2sc3c(c2c(=O)n1-c1ccc([N+](=O)[O-])cc1)CCCCC3
inactive: DU-145 prostate 63.5% | K-562 leukemia 75.2% | MALME-3M melanoma 77.7% | MDA-MB-231 breast 50.4% | RXF 393 renal 76.8% | SF-268 CNS 71.2% | SF-295 CNS 59.3% | SF-539 CNS 58.3% | UACC-257 melanoma 89% | M14 melanoma 75.3% | HCT-15 colon 85.1% | HT29 colon 78.6% | SNB-75 CNS 11% | SNB-19 CNS 78.8% | U251 CNS 53.5% | PC-3 prostate 73.2% | SK-MEL-5 melanoma 88.7% | UACC-62 melanoma 74.9% | LOX IMVI melanoma 79.6% | SK-MEL-28 melanoma 84.1%

O=C1/C(=C/c2cccc([N+](=O)[O-])c2)COc2ccc(O)cc21
inactive: DU-145 prostate 81.8% | K-562 leukemia 13.4% | MALME-3M melanoma 76.6% | MDA-MB-231 breast 47.9% | RXF 393 renal 107% | SF-268 CNS 85.9% | SF-295 CNS 95.5% | SF-539 CNS 70.6% | UACC-257 melanoma 97% | M14 melanoma 55% | SNB-75 CNS 79.4% | SNB-19 CNS 72.2% | PC-3 prostate 42.9% | SK-MEL-5 melanoma 89.1% | UACC-62 melanoma 59.4% | SK-MEL-28 melanoma 82.7%
active: HCT-15 colon -9.57% | HT29 colon 3.32% | U251 CNS 2.17% | LOX IMVI melanoma -80.6%

CC1(C)O[C@H]2OC3CCC(=O)CC3(O)[C@H]2O1 (stereo not given in full)
inactive: DU-145 prostate 107% | K-562 leukemia 94.8% | MALME-3M melanoma 104% | MDA-MB-231 breast 113% | RXF 393 renal 104% | SF-268 CNS 99.3% | SF-295 CNS 110% | SF-539 CNS 105% | UACC-257 melanoma 96.5% | M14 melanoma 99.9% | HCT-15 colon 111% | HT29 colon 98.6% | SNB-75 CNS 95.1% | SNB-19 CNS 107% | U251 CNS 96.5% | PC-3 prostate 82% | SK-MEL-5 melanoma 98.8% | UACC-62 melanoma 107% | LOX IMVI melanoma 96.7% | SK-MEL-28 melanoma 120%

CCOC(=O)c1c(NC(=O)CSc2n[nH]c3nc4ccccc4n23)sc(CC)c1C
inactive: DU-145 prostate 112% | K-562 leukemia 117% | MALME-3M melanoma 138% | MDA-MB-231 breast 90.3% | RXF 393 renal 96.1% | SF-268 CNS 108% | SF-295 CNS 91% | SF-539 CNS 111% | UACC-257 melanoma 113% | M14 melanoma 116% | HCT-15 colon 97.9% | HT29 colon 109% | SNB-75 CNS 95.3% | SNB-19 CNS 103% | U251 CNS 97.6% | PC-3 prostate 61.5% | SK-MEL-5 melanoma 98% | UACC-62 melanoma 77.9% | LOX IMVI melanoma 99% | SK-MEL-28 melanoma 113%
